Activity calls are given as the source filed them.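 The calls were made as follows: active = compounds that cut cell viability with a fitted half-maximal dose no more than twice the top valid dose; inconclusive = flat curve inhibiting 30 to 70%, or a poor fit; inactive = the rest, including any rise in viability.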

This assay in a line: viability loss in A549 lung cells – cell-based, luminescence, dry powder, set 10, cytotoxicity control, dose response (AID 743356). The settings on record: CellTiter-Glo ATP luminescence, 72 h; at 26 µM unless noted.
`COc1ccccc1C(=O)N1CCN(c2ccc(C(C)=O)cc2)CC1`: the max inhibition of viability %, active compounds read high was 13.9% [at 0.012 µM] (inactive).
The value for `CN1c2ccc(-c3ccc(F)cc3)cc2[C@H]2[C@H](CCN2C(=O)Nc2ccc(F)cc2)[C@H]1CO` was 18.3% [at 0.05 µM] (inactive); that for `COCC(=O)N1CC[C@@H]2[C@@H](CO)N(C)c3ccc(-c4cccc(F)c4)cc3[C@@H]21` was -10.3% (inactive).
The figure for `CN1c2ccc(-c3ccc(F)cc3)cc2[C@H]2[C@H](CCN2C(=O)Nc2cc(F)ccc2F)[C@H]1CO` is -3.91% [at 23.5 µM] (inactive); for `COc1ccccc1NC(=O)N1CC[C@@H]2[C@@H](CO)N(C)c3ccc(-c4cccc(F)c4)cc3[C@@H]21` it is -10.1% [at 23.5 µM] (inactive).
`CN1c2ccc(-c3cccc(F)c3)cc2[C@H]2[C@H](CCN2C(=O)Cc2cccnc2)[C@H]1CO`: the max inhibition of viability %, active compounds read high was -2.44% (inactive).
For `CNC(=O)c1ccc(N2CCN(C(=O)c3ccc4c(c3)OCO4)CC2)cc1`, the max inhibition of viability %, active compounds read high is -22.9% [at 0.0015 µM] (inactive).
With `CN1c2ccc(-c3cccc(F)c3)cc2[C@H]2[C@H](CCN2C(=O)c2ccc3c(c2)OCO3)[C@@H]1CO`, the max inhibition of viability %, active compounds read high is -9.58% (inactive).
Take `CN(C)C(=O)c1ccc(N2CCN(C(=O)c3ccc4c(c3)OCO4)CC2)cc1`: the max inhibition of viability %, active compounds read high was 10.1% [at 0.1 µM] (inactive).
The figure for `CC(=O)c1ccc(N2CCN(C(=O)c3ccc4c(c3)OCO4)CC2)cc1` is 20.5% [at 0.8 µM] (inactive); for `CN1c2ccc(-c3cccc(F)c3)cc2[C@H]2[C@H](CCN2C(=O)CCCCCCC(=O)O)[C@H]1CO` it is -12.9% (inactive); for `COc1cccc(NC(=O)N2CC[C@@H]3[C@@H](CO)N(C)c4ccc(-c5cccc(F)c5)cc4[C@@H]32)c1` it is -9.56% (inactive).
Take `CC(=O)c1ccc(N2CCN(C(=O)c3ccc4c(c3)OCO4)[C@H](C)C2)cc1`: the max inhibition of viability %, active compounds read high is 9.13% [at 12 µM] (inactive).
The figure for `CC(C)NC(=O)N1CC[C@@H]2[C@@H](CO)N(C)c3ccc(-c4ccc(F)cc4)cc3[C@@H]21` is 12.6% [at 0.05 µM] (inactive).
The value for `CC(=O)c1ccc(N2CCN(C(=O)c3ccccc3F)CC2)cc1` was 10.7% [at 0.012 µM] (inactive); that for `COC(=O)c1ccc(N2CCN(C(=O)c3ccc4c(c3)OCO4)CC2)cc1` was 15.6% [at 0.1 µM] (inactive).
In the case of `CCC(=O)N1CC[C@@H]2[C@@H](CO)N(C)c3ccc(-c4ccc(F)cc4)cc3[C@@H]21`, the max inhibition of viability %, active compounds read high was -5.87% [at 0.09 µM] (inactive).
The value for `CN1c2ccc(-c3cccc(F)c3)cc2[C@H]2[C@H](CCN2C(=O)Nc2ccccc2F)[C@H]1CO` was -15.8% [at 23.5 µM] (inactive); that for `CN1c2ccc(-c3cccc(F)c3)cc2[C@@H]2[C@@H](CCN2C(=O)c2ccc3c(c2)OCO3)[C@H]1CO` was -9.13% (inactive).
The figure for `CC(=O)c1ccc(N2CC3(CN(C(=O)c4ccc5c(c4)OCO5)C3)C2)cc1` is -11.2% [setting not given] (inactive); for `COc1ccc(NC(=O)N2CC[C@@H]3[C@@H](CO)N(C)c4ccc(-c5cccc(F)c5)cc4[C@@H]32)cc1` it is -13.8% [at 0.0235 µM] (inactive).
The figure for `CN1c2ccc(-c3cccc(F)c3)cc2[C@H]2[C@H](CCN2C(=O)Cc2ccccc2)[C@H]1CO` is -6.91% [at 23.5 µM] (inactive); for `CC(=O)c1ccc(NCCNC(=O)c2ccc3c(c2)OCO3)cc1` it is 9.33% [at 0.0007 µM] (inactive).
For `COC(=O)CCCCCCC(=O)N1CC[C@@H]2[C@@H](CO)N(C)c3ccc(-c4cccc(F)c4)cc3[C@@H]21`, the max inhibition of viability %, active compounds read high was 8.86% [at 6 µM] (inactive).
The value for `CN1c2ccc(-c3cccc(F)c3)cc2[C@H]2[C@H](CCN2C(=O)CCCCCCN)[C@H]1CO` was 15.1% [at 0.0004 µM] (inactive); that for `CNS(=O)(=O)c1ccc(N2CCN(C(=O)c3ccc4c(c3)OCO4)CC2)cc1` was 21.4% [at 0.003 µM] (inactive); that for `CN1c2ccc(-c3ccc(F)cc3)cc2[C@H]2[C@H](CCN2C(=O)Cc2cccnc2)[C@H]1CO` was 13.9% [at 0.0007 µM] (inactive).
The figure for `CN1c2ccc(-c3cccc(F)c3)cc2[C@@H]2[C@@H](CCN2C(=O)c2ccc3c(c2)OCO3)[C@@H]1CO` is -3.11% (inactive); for `CC(C)NC(=O)N1CC[C@@H]2[C@@H](CO)N(C)c3ccc(-c4cccc(F)c4)cc3[C@@H]21` it is 14.2% [setting not given] (inactive).

Values taken from PubChem BioAssay AID743356 (Broad Institute, 2014).
